The values that follow come from PubChem BioAssay (NCATS).

The nature of assay [1]: Primary qHTS for inhibitors of SARS-S pseudo-typed particle cell entry (AID 1479145). Further: nearly all actives have a fitted effect of over 45% in size. On activity change, negative = inhibition: on the % scale 0 is the no-effect control and ±100 the full control effect. As to conditions: outcome: dose series up to 57.1 µM unless noted. In general terms: In qHTS, concentration-response curves come from the screen itself.
Assay [2] in a line: Primary qHTS for Huh7 cytotoxicity: counterscreen for inhibitors of MERS-S pseudotyped particle cell entry (AID 1479147). The settings on record: outcome: dose series up to 57.1 µM unless noted.
Assay [3] in a line: Primary qHTS for inhibitors of MERS-S pseudo-typed particle cell entry (AID 1479149). Further: nearly all actives have a fitted effect of over 60% in size. On activity change, negative = inhibition: on the % scale 0 is the no-effect control and ±100 the full control effect. The settings on record: outcome: dose series up to 57.1 µM unless noted.
A short description of assay [4]: Primary qHTS for Vero E6 cytotoxicity: counterscreen for inhibitors of SARS-S pseudo-typed particle cell entry (AID 1479150). As to conditions: outcome: dose series up to 57.1 µM unless noted.
Assay [5] in a line: Cytotoxicity counterscreen for inhibitors of SARS-CoV-2 cell entry (AID 1645845). Further: nearly all actives have a fitted effect of over 50% in size. As to conditions: outcome: dose series up to 57.1 µM unless noted. In a few lines: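 Expi293F/hACE2 cells seeded overnight; cpd pin-transferred in DMSO, 1 h preincubation, + media, 48 h 37 C 5% CO2; ATPLite 1step luminescence; normalized to cells and no cells.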
A short description of assay [6]: Primary qHTS to identify inhibitors of SARS-CoV-2 cell entry (AID 1645846). Further: nearly all actives have a fitted effect of over 45% in size. As to conditions: SARS-CoV-2 pseudovirus cell entry assay, luminescence; activity change, negative = inhibition: at 57.1 µM (top of the series) unless noted. Summed up: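 Using luciferase-reporting pseudoviruses carrying Wuhan-Hu-1 spike, the screen tracks entry into stably ACE2-expressing cells over 48 hr. Activity is expressed relative to spike particles versus particles lacking any fusion protein.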

Structures are written as SMILES. Where “and” joins values, the source holds several entries; their conditions need not be identical. Equal entries are not always repeated. Results filed as inconclusive are left out. Calls of active or inactive are those of the source. The call rests on the fitted dose curve.

Regarding `O=C(O)C1CCc2cc(C3CCCCC3)c(Cl)cc21` (stereo not given), the Potency entry in assay [1], in assay [2], in assay [3], in assay [4] and in assay [5] was “inactive” in each case. In assay [6], the activity change, negative = inhibition is -32.2%.

Regarding `CCCC(=O)Nc1ncnc2c1ncn2C1O[C@@H]2COP(=O)(O)O[C@H]2[C@H]1OC(=O)CCC` (stereo not given in full), the Potency result in assay [1], in assay [2], in assay [3], in assay [4] and in assay [5] was “inactive” throughout.

With `C[N+](C)(CCCCCC[N+](C)(C)C1c2ccccc2-c2ccccc21)C1c2ccccc2-c2ccccc21`, the Potency entry in assay [1], in assay [2], in assay [3], in assay [4] and in assay [5] was “inactive” each time. For the same compound, in assay [6], the activity change, negative = inhibition was -0.342%.

Consider `C[C@@H]1CC2C3C[C@H](F)C4=CC(=O)C=C[C@]4(C)[C@@]3(F)[C@@H](O)C[C@]2(C)[C@@]1(OC(=O)c1ccco1)C(=O)SCF` (stereo not given in full), for which the Potency result in assay [1], in assay [2], in assay [3], in assay [4] and in assay [5] was “inactive” each time. Besides, the activity change, negative = inhibition in assay [6] is 3.79%.

As to `CCC(=O)O[C@]1(C(=O)COC(C)=O)CC[C@H]2[C@@H]3C[C@H](C)C4=CC(=O)C=C[C@]4(C)[C@H]3[C@@H](O)C[C@@]21C`, the Potency result in assay [1], in assay [2], in assay [3], in assay [4] and in assay [5] was “inactive” in each case. Also, the activity change, negative = inhibition in assay [6] was -17.7%.

For the compound `COc1ccc(C(=O)N2CCN(c3ccc4c(c3)CCC(=O)N4)CC2)cc1OC`, the Potency result in assay [1], in assay [2], in assay [3], in assay [4] and in assay [5] was “inactive” in each case. The activity change, negative = inhibition in assay [6] was 3.69% and -19.3%.

Regarding `C[C@]12C=CC(=O)C=C1CC[C@@H]1[C@@H]2[C@@H](O)C[C@@]2(C)[C@H]1CC[C@]2(O)C(=O)COC(=O)c1cccc(S(=O)(=O)O)c1`, the Potency entry in assay [1], in assay [2], in assay [3], in assay [4] and in assay [5] was “inactive” in each case. The activity change, negative = inhibition in assay [6] is -5.05%.

Consider `CC1(C)[C@@H]2CC[C@@]1(C)[C@H](OC(=O)CSC#N)C2`, for which the Potency result in assay [1], in assay [2], in assay [3], in assay [4] and in assay [5] was “inactive” each time.

`CCC(O)c1ccccc1` (stereo not given): the Potency entry in assay [1], in assay [2], in assay [3], in assay [4] and in assay [5] was “inactive” each time. Moreover, in assay [6], the activity change, negative = inhibition was -0.957%.

For the compound `CCOc1ccc(Cc2cc([C@@]34OC[C@@](CO)(O3)[C@@H](O)[C@H](O)[C@H]4O)ccc2Cl)cc1`, the Potency entry in assay [1], in assay [2], in assay [3], in assay [4] and in assay [5] was “inactive” each time. The activity change, negative = inhibition in assay [6] was -29.2%.

Consider `C[C@@H]1C[C@H]2[C@@H]3CCC4=CC(=O)C=C[C@]4(C)[C@@]3(F)[C@@H](O)C[C@]2(C)[C@@]1(O)C(=O)COP(=O)(O)O`, for which the outcome was “inactive [at 11.4 µM]” in assay [1]; “inactive [at 11.4 µM]” in assay [2]; “inactive [at 11.4 µM]” in assay [3]; “inactive [at 11.4 µM]” in assay [4]; “inactive [at 11.3 µM]” in assay [5]; “inactive [at 11.3 µM]” in assay [6].

Take `NC(=O)c1nc(F)c[nH]c1=O`: the Potency result in assay [1], in assay [2], in assay [3], in assay [4] and in assay [5] was “inactive” in each case.

Consider `C[C@H](CCC(=O)O)[C@H]1CC[C@H]2[C@@H]3CC[C@@H]4C[C@H](O)CC[C@]4(C)[C@@H]3C[C@H](O)[C@]12C`, for which the Potency entry in assay [1], in assay [2], in assay [3], in assay [4], in assay [5] and in assay [6] was “inactive” each time.

Consider `CC(=O)Nc1c(I)c(C(=O)O)c(I)c(N(C)C(C)=O)c1I`, for which the Potency result in assay [1], in assay [2], in assay [3], in assay [4] and in assay [5] was “inactive” in each case. Further, in assay [6], the activity change, negative = inhibition is -20.3%.

For `CO[C@H]1C[C@@H]2CC[C@@H](C)[C@@](O)(O2)C(=O)C(=O)N2CCCC[C@H]2C(=O)O[C@H]([C@H](C)C[C@@H]2CC[C@@H](OC(=O)C(C)(CO)CO)[C@H](OC)C2)CC(=O)[C@H](C)/C=C(\C)[C@@H](O)[C@@H](OC)C(=O)[C@H](C)C[C@H](C)/C=C/C=C/C=C/1C`, the Potency result in assay [1], in assay [2], in assay [3], in assay [4] and in assay [5] was “inactive” in each case. The activity change, negative = inhibition in assay [6] is -29.8% [at 27.1 µM].

Consider `Cc1cc(Nc2ncc(Cl)c(Nc3ccccc3S(=O)(=O)C(C)C)n2)c(OC(C)C)cc1C1CCNCC1`, for which the Potency result in assay [1], in assay [2], in assay [3], in assay [4] and in assay [5] was “inactive” each time. In assay [6], the activity change, negative = inhibition is -32%.

As for `CCC(=O)O[C@]1(C(=O)COC(C)=O)CC[C@H]2[C@@H]3CCC4=CC(=O)CC[C@]4(C)[C@H]3[C@@H](O)C[C@@]21C`, the Potency entry in assay [1], in assay [2], in assay [3], in assay [4] and in assay [5] was “inactive” each time. For the same compound, the activity change, negative = inhibition in assay [6] was -0.634%.

Consider `CC(=O)O[C@H]1CC[C@@]2(C)C(=CC[C@H]3[C@@H]4CC[C@H](C(C)=O)[C@@]4(C)CC[C@@H]32)C1`, for which the Potency entry in assay [1], in assay [2], in assay [3], in assay [4] and in assay [5] was “inactive” each time. Also, in assay [6], the activity change, negative = inhibition was -16.3%.
